Measured values as given in the supplement of paper PMC11732987, “Enantioselective OTUD7B fragment discovery through chemoproteomics screening and high-throughput optimisation” (Communications Chemistry, 2025).

Assays:
Test in all cases: log2 ratio of Biotin-Ahx-Ub-VS probe labelling (fragment/DMSO); higher = less target engagement (more negative = stronger competition), active = hit call of the paper (q ≤ 0.05, log2 ratio ≤ -1)
Details in all cases: compound concentration: 200 uM; treatment time: 3 h
ALG13 = target: T1, ALG13 (UniProt Q9NP73)
T1 sequence (whole entry): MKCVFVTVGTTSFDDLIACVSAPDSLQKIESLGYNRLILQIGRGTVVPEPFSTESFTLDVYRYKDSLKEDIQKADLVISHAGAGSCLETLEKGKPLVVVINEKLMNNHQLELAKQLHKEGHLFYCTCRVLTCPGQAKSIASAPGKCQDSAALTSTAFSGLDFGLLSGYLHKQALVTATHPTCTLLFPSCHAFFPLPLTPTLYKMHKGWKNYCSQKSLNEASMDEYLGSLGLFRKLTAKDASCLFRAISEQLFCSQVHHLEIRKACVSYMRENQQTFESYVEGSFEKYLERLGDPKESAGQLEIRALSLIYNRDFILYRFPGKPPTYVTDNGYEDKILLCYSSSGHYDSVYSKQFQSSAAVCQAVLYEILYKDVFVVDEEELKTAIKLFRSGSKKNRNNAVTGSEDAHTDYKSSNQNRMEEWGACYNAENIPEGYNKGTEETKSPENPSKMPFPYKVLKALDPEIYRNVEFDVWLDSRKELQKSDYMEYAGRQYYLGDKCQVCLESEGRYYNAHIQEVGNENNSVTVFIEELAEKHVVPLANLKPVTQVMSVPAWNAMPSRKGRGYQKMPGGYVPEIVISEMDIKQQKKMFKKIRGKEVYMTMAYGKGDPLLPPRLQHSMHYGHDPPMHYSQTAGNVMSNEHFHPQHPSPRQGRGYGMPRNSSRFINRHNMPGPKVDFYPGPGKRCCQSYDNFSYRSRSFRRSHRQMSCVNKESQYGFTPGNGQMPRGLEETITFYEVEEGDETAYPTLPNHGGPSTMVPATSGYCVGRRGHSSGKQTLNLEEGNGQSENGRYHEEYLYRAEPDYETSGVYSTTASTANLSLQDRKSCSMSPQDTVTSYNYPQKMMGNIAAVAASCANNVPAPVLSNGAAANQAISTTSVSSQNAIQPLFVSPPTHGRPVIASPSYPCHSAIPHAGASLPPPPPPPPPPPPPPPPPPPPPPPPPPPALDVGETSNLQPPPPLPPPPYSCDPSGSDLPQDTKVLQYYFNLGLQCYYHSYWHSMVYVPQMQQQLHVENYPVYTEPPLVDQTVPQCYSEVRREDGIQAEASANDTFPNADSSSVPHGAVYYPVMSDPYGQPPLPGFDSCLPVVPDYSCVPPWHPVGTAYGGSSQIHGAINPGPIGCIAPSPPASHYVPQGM
Outline: (§1)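 HEK293T lysate (495 µg per sample, in Tris/CHAPS/IGEPAL buffer with protease inhibitors) was exposed in triplicate for 3 h to fragment at 200 µM or to vehicle, then to Biotin-Ahx-Ub-VS at 0.5 µM final for 1 h. Labelled DUBs were enriched on NeutrAvidin, digested with LysC and trypsin, and analysed by diaPASEF LC-MS/MS. Spectronaut label-free quantities were normalised to the global median, and values are average log2 ratios of fragment over vehicle from an unpaired t-test. Only proteins with ≥2 unique peptides were used.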

ATXN3 = ATXN3 (UniProt P54252)
Outline: as §1

BAP1 = target: T2, BAP1 (UniProt Q92560)
T2 sequence (whole entry): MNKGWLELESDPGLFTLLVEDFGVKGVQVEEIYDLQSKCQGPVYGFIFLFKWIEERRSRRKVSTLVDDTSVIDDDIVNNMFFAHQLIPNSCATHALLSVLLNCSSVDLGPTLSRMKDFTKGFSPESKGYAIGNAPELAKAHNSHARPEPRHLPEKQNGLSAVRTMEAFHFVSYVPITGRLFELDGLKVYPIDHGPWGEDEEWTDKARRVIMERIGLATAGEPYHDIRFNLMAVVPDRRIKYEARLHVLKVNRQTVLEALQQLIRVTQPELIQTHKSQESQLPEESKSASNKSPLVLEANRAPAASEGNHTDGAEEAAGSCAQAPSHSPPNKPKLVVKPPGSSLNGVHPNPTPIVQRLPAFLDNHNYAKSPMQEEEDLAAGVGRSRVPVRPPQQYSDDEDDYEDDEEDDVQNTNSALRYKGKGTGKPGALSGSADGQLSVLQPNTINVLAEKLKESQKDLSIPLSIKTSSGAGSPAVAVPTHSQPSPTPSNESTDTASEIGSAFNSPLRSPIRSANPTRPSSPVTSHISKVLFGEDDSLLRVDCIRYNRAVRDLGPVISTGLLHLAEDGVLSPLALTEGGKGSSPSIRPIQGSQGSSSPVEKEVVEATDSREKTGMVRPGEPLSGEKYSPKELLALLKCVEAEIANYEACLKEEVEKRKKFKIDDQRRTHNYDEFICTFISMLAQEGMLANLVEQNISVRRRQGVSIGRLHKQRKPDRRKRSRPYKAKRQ
Outline: as §1

EIF3F = EIF3F (UniProt O00303)
Outline: as §1

EIF3H = EIF3H (UniProt O15372)
Outline: as §1

FAM105A = target: T3, FAM105A (UniProt Q9NUU6)
T3 sequence (whole entry): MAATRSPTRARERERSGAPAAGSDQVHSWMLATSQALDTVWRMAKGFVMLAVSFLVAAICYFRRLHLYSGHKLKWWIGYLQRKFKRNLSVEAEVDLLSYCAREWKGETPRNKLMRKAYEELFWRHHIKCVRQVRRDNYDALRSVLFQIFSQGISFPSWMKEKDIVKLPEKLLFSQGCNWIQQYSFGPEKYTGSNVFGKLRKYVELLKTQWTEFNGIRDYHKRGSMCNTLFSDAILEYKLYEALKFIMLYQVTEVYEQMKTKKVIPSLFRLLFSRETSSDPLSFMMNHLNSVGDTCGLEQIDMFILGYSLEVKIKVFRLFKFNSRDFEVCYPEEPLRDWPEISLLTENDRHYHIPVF
Outline: as §1

OTUB1 = OTUB1 (UniProt Q96FW1)
Outline: as §1

OTUD4 = target: T4, OTUD4 (UniProt Q01804)
T4 sequence (whole entry): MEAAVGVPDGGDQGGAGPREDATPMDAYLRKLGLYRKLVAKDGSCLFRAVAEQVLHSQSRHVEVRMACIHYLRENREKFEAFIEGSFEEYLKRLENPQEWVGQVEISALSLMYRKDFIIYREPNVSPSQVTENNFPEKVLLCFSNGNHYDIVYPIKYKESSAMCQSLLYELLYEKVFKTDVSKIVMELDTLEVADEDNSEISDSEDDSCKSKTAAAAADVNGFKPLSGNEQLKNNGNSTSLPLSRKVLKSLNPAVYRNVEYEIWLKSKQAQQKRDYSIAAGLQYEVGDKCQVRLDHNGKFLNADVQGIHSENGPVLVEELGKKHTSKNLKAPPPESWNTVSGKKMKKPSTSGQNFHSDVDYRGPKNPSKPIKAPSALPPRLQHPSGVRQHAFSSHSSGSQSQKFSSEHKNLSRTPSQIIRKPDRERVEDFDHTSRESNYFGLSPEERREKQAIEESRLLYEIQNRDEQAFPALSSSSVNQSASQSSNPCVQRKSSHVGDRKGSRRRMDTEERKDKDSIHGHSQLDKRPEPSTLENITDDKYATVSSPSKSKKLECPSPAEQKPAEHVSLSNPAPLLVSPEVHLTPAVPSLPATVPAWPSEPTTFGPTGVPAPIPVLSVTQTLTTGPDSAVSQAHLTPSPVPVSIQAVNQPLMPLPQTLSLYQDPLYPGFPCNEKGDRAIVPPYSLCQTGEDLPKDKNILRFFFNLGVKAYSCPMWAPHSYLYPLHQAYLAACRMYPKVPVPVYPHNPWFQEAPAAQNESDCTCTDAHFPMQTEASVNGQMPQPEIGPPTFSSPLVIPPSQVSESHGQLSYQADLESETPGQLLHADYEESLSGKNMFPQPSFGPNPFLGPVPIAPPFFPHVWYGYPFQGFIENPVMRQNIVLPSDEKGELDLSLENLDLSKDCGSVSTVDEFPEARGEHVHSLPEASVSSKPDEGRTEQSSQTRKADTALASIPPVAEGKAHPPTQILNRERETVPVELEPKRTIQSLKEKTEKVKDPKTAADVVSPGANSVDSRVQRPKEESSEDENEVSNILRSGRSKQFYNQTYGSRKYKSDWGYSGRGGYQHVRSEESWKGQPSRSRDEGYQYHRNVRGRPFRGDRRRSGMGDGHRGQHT
Outline: as §1

OTUD5 = target: T5, OTUD5 (UniProt Q96G74)
T5 sequence (whole entry): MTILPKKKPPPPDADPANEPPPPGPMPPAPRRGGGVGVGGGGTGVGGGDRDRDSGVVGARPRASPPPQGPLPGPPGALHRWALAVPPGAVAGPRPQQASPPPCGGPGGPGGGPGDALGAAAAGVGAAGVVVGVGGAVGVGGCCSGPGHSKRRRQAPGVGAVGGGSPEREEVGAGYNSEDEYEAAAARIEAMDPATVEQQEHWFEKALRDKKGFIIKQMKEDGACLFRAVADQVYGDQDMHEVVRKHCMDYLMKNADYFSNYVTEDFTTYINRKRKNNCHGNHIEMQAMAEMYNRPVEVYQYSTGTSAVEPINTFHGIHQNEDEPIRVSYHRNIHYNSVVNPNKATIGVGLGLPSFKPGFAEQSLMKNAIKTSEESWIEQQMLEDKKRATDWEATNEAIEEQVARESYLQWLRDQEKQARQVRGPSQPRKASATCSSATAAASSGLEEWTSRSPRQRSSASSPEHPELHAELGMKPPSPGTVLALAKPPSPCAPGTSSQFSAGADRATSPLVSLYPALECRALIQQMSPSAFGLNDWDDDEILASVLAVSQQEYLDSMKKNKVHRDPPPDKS
Outline: as §1

Measured: log2 ratio of Biotin-Ahx-Ub-VS probe labelling

Chain of EIF3H (O15372 whole entry): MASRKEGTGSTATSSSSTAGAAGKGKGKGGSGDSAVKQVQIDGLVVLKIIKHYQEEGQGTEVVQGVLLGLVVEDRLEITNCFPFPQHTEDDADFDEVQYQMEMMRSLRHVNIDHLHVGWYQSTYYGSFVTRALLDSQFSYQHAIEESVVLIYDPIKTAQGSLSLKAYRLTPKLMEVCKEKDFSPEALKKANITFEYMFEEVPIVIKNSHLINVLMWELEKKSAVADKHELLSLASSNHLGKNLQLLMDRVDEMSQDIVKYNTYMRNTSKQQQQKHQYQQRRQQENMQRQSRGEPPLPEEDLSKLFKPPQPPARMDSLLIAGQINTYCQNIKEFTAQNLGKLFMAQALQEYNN
Chain of ATXN3 (P54252 whole entry): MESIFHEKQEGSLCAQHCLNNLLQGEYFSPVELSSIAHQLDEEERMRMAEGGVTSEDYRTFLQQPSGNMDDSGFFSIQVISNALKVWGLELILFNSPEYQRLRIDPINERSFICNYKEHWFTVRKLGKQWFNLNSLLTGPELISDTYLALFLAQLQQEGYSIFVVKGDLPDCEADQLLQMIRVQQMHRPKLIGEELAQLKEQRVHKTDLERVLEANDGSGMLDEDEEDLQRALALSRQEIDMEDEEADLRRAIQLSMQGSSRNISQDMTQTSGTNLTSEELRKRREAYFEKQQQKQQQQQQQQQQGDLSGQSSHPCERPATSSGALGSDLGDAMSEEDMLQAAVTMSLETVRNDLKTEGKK
Chain of OTUB1 (Q96FW1 whole entry): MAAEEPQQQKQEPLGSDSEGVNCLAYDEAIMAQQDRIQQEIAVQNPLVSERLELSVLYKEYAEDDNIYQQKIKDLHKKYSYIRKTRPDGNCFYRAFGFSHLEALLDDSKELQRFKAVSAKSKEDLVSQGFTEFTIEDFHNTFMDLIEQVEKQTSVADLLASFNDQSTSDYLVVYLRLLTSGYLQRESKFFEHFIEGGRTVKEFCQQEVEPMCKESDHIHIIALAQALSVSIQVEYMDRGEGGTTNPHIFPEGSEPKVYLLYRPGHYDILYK
Chain of EIF3F (O00303 whole entry): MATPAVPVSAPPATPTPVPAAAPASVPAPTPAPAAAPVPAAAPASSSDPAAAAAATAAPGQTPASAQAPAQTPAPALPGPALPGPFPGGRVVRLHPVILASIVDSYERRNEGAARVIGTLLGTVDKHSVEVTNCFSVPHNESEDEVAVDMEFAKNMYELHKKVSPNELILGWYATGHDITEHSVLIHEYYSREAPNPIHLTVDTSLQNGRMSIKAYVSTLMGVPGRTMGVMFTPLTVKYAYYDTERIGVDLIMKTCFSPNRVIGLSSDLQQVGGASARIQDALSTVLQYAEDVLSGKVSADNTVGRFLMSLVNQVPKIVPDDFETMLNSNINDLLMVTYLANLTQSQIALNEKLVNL

Cc1cccnc1NC(=O)C1CCN(C(=O)CCl)CC1.Cl
inactive: ALG13 0.0719 | ATXN3 -0.281 | BAP1 -0.703 | EIF3F -0.244 | EIF3H 0.146 | FAM105A -0.0889 | OTUB1 -0.251 | OTUD4 -0.365 | OTUD5 -0.447
